This note sets out measurements from PubChem BioAssay (EPA / NIEHS).

Values joined by “and” are separate entries in the source; they are usually repeats but may differ in a detail not shown here. Identical values can stand only once. Records with an inconclusive call do not appear. The source holds several records for some structures; these can differ, active in one and inactive in another. Active and inactive are the calls of the source. The calls were made as follows, unless noted: active = hit-call score of the fitted dose curve at least 0.9, where 1 is the maximum; inconclusive = response in the unintended direction; inactive = score below 0.9.

Read-out in assay [1]: solute carrier (SLCO1B1), SLCO1B1 (gene 10599)
The assay is described as follows: LTEA_HepaRG_SLCO1B1: Life Technologies and Expression Analysis (LTEA) Assay for solute carrier (SLCO1B1) using HepaRG (AID 2283530; active = hit-call score of the fitted dose curve at least 0.9, where 1 is the maximum; inactive = score below 0.9). Particulars: mRNA level, 48 h; actives raise or lower the signal. The method in brief:
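HepaRG, serum-free induction medium, 48 h dosing, 8-pt half-log from 100 uM, 0.5% DMSO vehicle, duplicates. Readout: SLCO1B1 mRNA, qRT-PCR, ACTB/GAPDH/POLR2A normalization; up or down fit vs DMSO.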

Read-out in assay [2]: sulfotransferase 2A1 (SULT2A1), SULT2A1 (gene 6822)
The assay is described as follows: LTEA_HepaRG_SULT2A1: Life Technologies and Expression Analysis (LTEA) Assay for sulfotransferase 2A1 (SULT2A1) using HepaRG (AID 2283531; active = hit-call score of the fitted dose curve at least 0.9, where 1 is the maximum; inactive = score below 0.9). The note with it: mRNA level, 48 h; actives raise or lower the signal. The method in brief: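 Transcript levels of SULT2A1, quantified by qRT-PCR and normalized to three housekeeping genes, serve as the readout. Human HepaRG cultures receive test chemicals for 48 h at up to 100 uM in half-log steps, with 0.5% DMSO vehicle.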

Read-out in assay [3]: Transforming Growth Factor (TGFA), TGFA (gene 7039)
Briefly: LTEA_HepaRG_TGFA: Life Technologies and Expression Analysis (LTEA) Assay for Transforming Growth Factor (TGFA) using HepaRG (AID 2283532; active = hit-call score of the fitted dose curve at least 0.9, where 1 is the maximum; inactive = score below 0.9). The note with it: mRNA level, 48 h; actives raise or lower the signal. The method in brief: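 Differentiated HepaRG cells exposed 48 hours in serum-free induction medium, 0.5% DMSO vehicle, 8-point half-log series from 100 uM, in duplicate. TGFA mRNA by TaqMan qRT-PCR, normalised to ACTB, GAPDH, POLR2A; bidirectional fit versus DMSO.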

Read-out in assay [4]: Transforming Growth Factor (TGFB1), TGFB1 (gene 7040)
Briefly: LTEA_HepaRG_TGFB1: Life Technologies and Expression Analysis (LTEA) Assay for Transforming Growth Factor (TGFB1) Transporter using HepaRG (AID 2283533; active = hit-call score of the fitted dose curve at least 0.9, where 1 is the maximum; inactive = score below 0.9). The note with it: mRNA level, 48 h; actives raise or lower the signal. The method in brief: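 HepaRG, 48 h post-plating, switched to serum-free induction medium; chemicals 100 uM top, half-log, 8 pts, 0.5% DMSO, dup; 48 h exposure; RNA → Fluidigm TaqMan qRT-PCR; norm ACTB/GAPDH/POLR2A; bidirectional fit vs DMSO.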

Read-out in assay [5]: TIMP1, TIMP1 (gene 7076)
Briefly: LTEA_HepaRG_TIMP1: Life Technologies and Expression Analysis (LTEA) Assay for TIMP1 using HepaRG (AID 2283534; active = hit-call score of the fitted dose curve at least 0.9, where 1 is the maximum; inactive = score below 0.9). Particulars: mRNA level, 48 h; actives raise or lower the signal. The method in brief: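 Readout is TIMP1 mRNA level measured by qRT-PCR and normalized to three housekeeping genes. Human HepaRG cells were treated for 48 h in duplicate at eight concentrations up to 100 uM (0.5% DMSO); gain or loss fitted against DMSO.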

Read-out in assay [6]: Tumor necrosis factor receptor 1 (TNFRSF1A), TNFRSF1A (gene 7132)
The assay is described as follows: LTEA_HepaRG_TNFRSF1A: Life Technologies and Expression Analysis (LTEA) Assay for Tumor necrosis factor receptor 1 (TNFRSF1A) using HepaRG (AID 2283535; active = hit-call score of the fitted dose curve at least 0.9, where 1 is the maximum; inactive = score below 0.9). The note with it: mRNA level, 48 h; actives raise or lower the signal. The method in brief:
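Read-out is TNFRSF1A transcript level by TaqMan qRT-PCR, normalized to three housekeeping genes, scored as gain or loss of signal versus 0.5% DMSO. Human HepaRG cells received test chemicals for 48 h at up to 100 uM (half-log series).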

Read-out in assay [7]: Thyroid Hormone Responsive (THRSP), THRSP (gene 7069)
The assay is described as follows: LTEA_HepaRG_THRSP: Life Technologies and Expression Analysis (LTEA) Assay for Thyroid Hormone Responsive (THRSP) using HepaRG (AID 2283536; active = hit-call score of the fitted dose curve at least 0.9, where 1 is the maximum; inactive = score below 0.9). Particulars: mRNA level, 48 h; actives raise or lower the signal. The method in brief: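 Differentiated HepaRG cells treated 48 h in serum-free induction medium with 8 half-log concentrations up to 100 uM (0.5% DMSO), duplicates. THRSP mRNA by TaqMan qRT-PCR normalised to ACTB, GAPDH, POLR2A; bidirectional fit versus DMSO.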

Read-out in assay [8]: Cellular tumor antigen p53 (Homo sapiens) (UniProt P04637)
The assay is described as follows: LTEA_HepaRG_TP53: Life Technologies and Expression Analysis (LTEA) Assay for Tumor Protein P53 (TP53) using HepaRG (AID 2283537; active = hit-call score of the fitted dose curve at least 0.9, where 1 is the maximum; inactive = score below 0.9). The note with it: mRNA level, 48 h; actives raise or lower the signal. The method in brief: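 Gain or loss of TP53 mRNA signal is scored relative to 0.5% DMSO after 48 h chemical treatment of HepaRG liver cells, tested in duplicate at eight half-log concentrations up to 100 uM.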

Read-out in assay [9]: UDP glucuronosyltransferase (UGT1A1), UGT1A1 (gene 54658)
The assay is described as follows: LTEA_HepaRG_UGT1A1: Life Technologies and Expression Analysis (LTEA) Assay for UDP glucuronosyltransferase (UGT1A1) using HepaRG (AID 2283538; active = hit-call score of the fitted dose curve at least 0.9, where 1 is the maximum; inactive = score below 0.9). The note with it: mRNA level, 48 h; actives raise or lower the signal. The method in brief: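 Differentiated human HepaRG cells in serum-free induction medium were exposed in duplicate for 48 h to eight half-log concentrations up to 100 uM in 0.5% DMSO. UGT1A1 mRNA was quantified by TaqMan qRT-PCR, normalized to ACTB, GAPDH and POLR2A, and fitted bidirectionally against DMSO.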

Read-out in assay [10]: UDP glucuronosyltransferase (UGT1A6), UGT1A6 (gene 54578)
Briefly: LTEA_HepaRG_UGT1A6: Life Technologies and Expression Analysis (LTEA) Assay for UDP glucuronosyltransferase (UGT1A6) using HepaRG (AID 2283539; active = hit-call score of the fitted dose curve at least 0.9, where 1 is the maximum; inactive = score below 0.9). The note with it: mRNA level, 48 h; actives raise or lower the signal. The method in brief:
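HepaRG, 48 h post-plating switch to serum-free induction medium; chemical 48 h, 100 uM top, half-log x8, duplicate, 0.5% DMSO. Phenobarbital 1mM induction control. UGT1A6 mRNA by TaqMan qRT-PCR; gain/loss fit vs DMSO.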

Read-out in assay [11]: X-box binding protein 1 (XBP1), XBP1 (gene 7494)
Briefly: LTEA_HepaRG_XBP1: Life Technologies and Expression Analysis (LTEA) Assay for X-box binding protein 1 (XBP1) using HepaRG (AID 2283540; active = hit-call score of the fitted dose curve at least 0.9, where 1 is the maximum; inactive = score below 0.9). Particulars: mRNA level, 48 h; actives raise or lower the signal. The method in brief:
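Transcript levels of XBP1, measured by qRT-PCR and normalised to three housekeeping genes, were fitted bidirectionally relative to 0.5% DMSO controls. Human HepaRG cells received eight-point half-log dilutions from 100 uM for 48 h.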

Assay [12] in a line: LTEA_HepaRG_LDH_cytotoxicity: Cytotoxicity Assessment in the Life Technologies and Expression Analysis (LTEA) Assay (AID 2283563).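 As to AC50: LDH activity released into spent culture medium as a marker of cell death.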 The method in brief: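 Cells were thawed and plated for 48 h. Medium was then replaced with serum-free induction medium. Chemicals (8 half-log points, maximum 100 uM, 0.5% DMSO) were added in duplicate for 48 h, after which spent medium was assayed for LDH.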

Assay [13] is described as follows: ATG_XTT_Cytotoxicity: Cytotoxicity Assessment in the Attagene TRANS-FACTORIAL HepG2 Assay (AID 2283584).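 As to AC50: cells exposed to compound for 24 h before reading; active means loss of viability signal versus DMSO baseline.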 The method in brief:
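Cells: human HepG2, transiently transfected with MRTU reporter constructs. Exposure 24 h. Readout: XTT, cell number. Baseline/neg ctrl DMSO; loss-of-signal scored.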

A short description of assay [14]: TOX21_p53_BLA_p2_viability: Viability Assessment in the Tox21 HCT-116 p53 Agonism Beta-lactamase Assay, Phase 2 (AID 2283591).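 Also: compound exposure lasted 16 h at 37 °C; actives lower the ATP signal meaning cytotoxicity.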 The method in brief:
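HCT116 p53-bla cells, 4000/well, dosed after 5 h plating (217-fold dilution of DMSO stocks) and incubated 16 h at 37C. Viability taken as cellular ATP by CellTiter-Glo luminescence after 30 min RT; signal loss marks cytotoxicity.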

The nature of assay [15]: TOX21_p53_BLA_p3_viability: Viability Assessment in the Tox21 HCT-116 p53 Agonism Beta-lactamase Assay, Phase 3 (AID 2283593).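 Also: cells exposed to compound for 16 h before reading.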 The method in brief: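 HCT116 cells, 4000/well, dosed 5 h after plating by pin transfer (217-fold dilution from DMSO stock) and incubated 16 h at 37C, 5% CO2. Viability read as ATP luminescence with CellTiter-Glo after 30 min at room temperature.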

The target in assay [16] is Cellular tumor antigen p53 (Homo sapiens) (UniProt P04637). The assay is described as follows: TOX21_p53_BLA_p3_ratio: Tox21 HCT-116 p53 Agonism Beta-lactamase Assay, Ratio, Phase 3 (AID 2283596). The method in brief:
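HCT116 p53-bla cells (4000/well) given compound in DMSO (217-fold dilution) after 5 h, incubated 16 h at 37C. CCF4-AM substrate 2 h at room temperature; 460/530 nm emission ratio, gain fitted against DMSO.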

Assay [17] in a line: TOX21_p53_BLA_p4_viability: Viability Assessment in the Tox21 HCT-116 p53 Agonism Beta-lactamase Assay, Phase 4 (AID 2283597).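 Also: hits lower the luminescence signal meaning cytotoxicity.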 The method in brief: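 Cells plated, 5 h pre-incubation; DMSO compounds pinned (217-fold dilution); 16 h, 37C/5% CO2; CCF4-AM 2 h RT; CellTiter-Glo 30 min RT; luminescence read.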
The target in assay [18] is Cellular tumor antigen p53 (Homo sapiens) (UniProt P04637). The assay is described as follows: TOX21_p53_BLA_p5_ratio: Tox21 HCT-116 p53 Agonism Beta-lactamase Assay, Ratio, Phase 5 (AID 2283599). The method in brief: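 HCT-116 p53-bla cells (4000/well) plated 5 h, dosed with compound (217-fold DMSO dilution) for 16 h at 37 C; CCF4-AM substrate 2 h at room temperature. Activity is the 460/530 nm emission ratio (405 nm excitation), fitted in gain-of-signal direction versus DMSO.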

Assay [19] is described as follows: TOX21_p53_BLA_p5_viability: Viability Assessment in the Tox21 HCT-116 p53 Agonism Beta-lactamase Assay, Phase 5 (AID 2283600). The method in brief:
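4000 cells/well; 5 h pre-incubation; DMSO compounds pin-transferred, 217-fold dilution; 16 h, 37C/5% CO2; CCF4-AM 2 h RT; CellTiter-Glo 30 min RT; luminescence.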

Cellular tumor antigen p53 (Homo sapiens), sequence (P04637 whole entry, looked up): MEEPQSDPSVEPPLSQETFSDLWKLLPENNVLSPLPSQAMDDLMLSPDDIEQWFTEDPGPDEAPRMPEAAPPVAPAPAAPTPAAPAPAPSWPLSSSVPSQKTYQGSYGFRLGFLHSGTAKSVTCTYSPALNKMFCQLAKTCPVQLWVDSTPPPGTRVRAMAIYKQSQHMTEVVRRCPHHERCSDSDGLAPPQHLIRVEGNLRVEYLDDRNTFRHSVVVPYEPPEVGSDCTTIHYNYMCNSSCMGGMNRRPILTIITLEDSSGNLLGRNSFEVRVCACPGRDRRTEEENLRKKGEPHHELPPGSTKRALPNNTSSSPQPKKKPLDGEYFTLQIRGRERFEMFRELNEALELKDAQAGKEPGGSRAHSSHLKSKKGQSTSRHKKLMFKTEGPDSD

`CCCCC(CC)COC(=O)CCCCCCCC(=O)OCC(CC)CCCC` (configuration not stated): the call in assay [1], in assay [2], in assay [3], in assay [4], in [5] and in [6] was inactive. The result in [7], in assay [8], in [9], in assay [10], in [11] and in assay [12] was inactive. The outcome in assay [13], in assay [14], in assay [15], in assay [16], in assay [17] and in assay [18] was inactive. Further, the outcome in assay [19] was inactive.
As for `CN(C)CCCN1c2ccccc2Sc2ccc(Cl)cc21`, the compound was called inactive in assay [1], in [3], in [5], in [6], in assay [8] and in assay [9]. Besides, the outcome in [10], in assay [15], in assay [16] and in assay [18] was inactive. Further, the AC50 was 82.7 µM (active) in assay [2]; 12.5 µM (active) in assay [4]; 15.8 µM (active) in assay [7]; 38.4 µM (active) in assay [12]; 43.2 µM (active) in assay [13]; 73.4 µM (active) in assay [14]. In addition, the AC50 in assay [17] was 36.8 µM (active) and 73.4 µM (active); in assay [19] it was 77.8 µM (active).
For `Oc1ccc(O)cc1`, the call in [1], in assay [2], in assay [3], in assay [4], in assay [5] and in [6] was inactive. The compound was classed as inactive in assay [7], in [8], in [9], in [10], in [12] and in [13]. Moreover, the call in [14], in [16] and in [18] was inactive. For the same compound, the AC50 in [14] was 72.8 µM (active) and 70 µM (active); in assay [15] it was 42.5 µM (active) and 61.1 µM (active) and 38.2 µM (active); in assay [16], 21.4 µM (active); in assay [17] it was 47.1 µM (active) and 70.6 µM (active) and 36.2 µM (active); in assay [19], 17 µM (active) and 35.8 µM (active) and 37.7 µM (active).

Usually AC50 stands for the midpoint of the concentration-response curve, whichever way the signal moves.
